In PubChem BioAssay one finds z-score data, which are given here for 15 compounds.

The structures appear in SMILES notation. Calls of active or inactive are those of the source.

The nature of assay [1]: A549 cell viability effects, profiling panel, calcein-AM fluorescence, 48 h, basal (AID 1162). The settings on record: higher = more signal.
Assay [2] is described as follows: adipocyte viability effects, profiling panel, cell-based, 3T3-L1 adipocytes, calcein-AM fluorescence, 48 h, basal (AID 1163). The settings on record: 3T3-L1 adipocytes viability, higher = more signal.
Assay [3] can be described thus: HepG2 cell viability effects, profiling panel, calcein-AM fluorescence, 48 h, basal (AID 1164). The settings on record: higher = more signal.
The nature of assay [4]: MM1S cell viability effects, profiling panel, calcein-AM fluorescence, 48 h, basal (AID 1165).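 Also: viability of MM1S multiple myeloma cells under basal unstimulated conditions.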 As to conditions: higher = more signal.
The nature of assay [5]: basal RPMI8226 viability, no added stimulus, profiling panel, cell-based, calcein-AM fluorescence, 48 h, PK04 Diversity Set (AID 1166).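 Also: cells grown under basal conditions without added stimulus.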 As to conditions: RPMI8226 myeloma viability, higher = more signal.
Assay [6] in a line: basal HepG2 mitochondrial membrane potential changes, profiling panel, cell-based, JC-1 fluorescence, 24 h, 100 nL compound (AID 1167). As to conditions: higher = more signal.
The nature of assay [7]: basal 3T3-L1 adipocyte mitochondrial potential changes, profiling panel, cell-based, JC-1 fluorescence, 3T3-L1 adipocytes, 24 h, 100 nL compound (AID 1168). The settings on record: JC-1 mitochondrial fluorescence, higher = more signal, called active from +8 up or from −8 down.
The nature of assay [8]: basal RPMI8226 mitochondrial membrane potential changes, profiling panel, cell-based, JC-1 fluorescence, 24 h, 100 nL compound (AID 1169). As to conditions: RPMI8226 myeloma, JC-1 mitochondrial potential fluorescence, higher = more signal.
A short description of assay [9]: basal MM1S mitochondrial membrane potential changes, profiling panel, cell-based, JC-1 fluorescence, 24 h, 100 nL compound (AID 1170). As to conditions: higher = more signal.
The nature of assay [10]: A549 lung cancer cell viability effects, profiling panel, resazurin fluorescence, 24 h, PK04 Diversity Set (AID 1171). As to conditions: higher = more signal, called active from +8 up or from −8 down.
Also: test concentration not given here.

For the compound `CN(C)CCCCCCNC(=O)[C@@H]1C[C@@H]2C(=O)N3CCC[C@H]3C(=O)N2[C@@H]1c1ccc(O)cc1`, the z-score in [1] was 1.26; in [2] it was 1.09; in assay [3], 0.773; in assay [4] it was 0.581; in assay [5], -0.586; in [6], 1.06. For the same compound, the z-score was 0.342 (inactive) in assay [7], -0.689 in assay [8], -0.78 in assay [9] and -0.908 (inactive) in assay [10].
Turning to `COC(=O)C[C@H]1O[C@@H](CCc2ccccc2)[C@@H](C)[C@@H]1[Si](C)(C)c1ccc(OC)cc1`, the z-score in assay [1] was 1.47; in assay [2] it was 1.27; in assay [3] it was -0.755; in [4] it was -0.843; in [5], -3.97; in [6], 0.453. For the same compound, the z-score was -0.0941 (inactive) in assay [7], -1.12 in [8], -0.0681 in assay [9] and 0.989 (inactive) in assay [10].
Consider `CC(C)Cc1ccc(CN2CC[C@@H](N)C2)cc1`, for which the z-score in assay [1] is -0.336; in assay [2], 0.202; in assay [3], -0.375; in assay [4] it was -3.15; in [5], -1.65; in assay [6], 2.5. The z-score is -0.559 (inactive) in assay [7], -0.502 in [8], -2.86 in [9] and 3.36 (inactive) in [10].
Consider `COc1ccccc1CN1C(=O)c2ccccc2[C@@]2(Cc3ccccc3N(CCCN(C)C)C2=O)[C@@H]1c1ccc(CO)cc1`, for which the z-score in assay [1] was -0.733; in assay [2], 1.31; in assay [3], -0.655; in assay [4], 0.229; in [5], -0.0261; in assay [6], 0.511. In addition, the z-score in [7] is -0.459 (inactive); in assay [8], 0.00572; in assay [9] it was -0.343; in assay [10] it was -0.483 (inactive).
As to `[N-]=[N+]=Nc1ccccc1C[C@]1(C(=O)NCC(O)CO)N=C(c2ccc(OCCCO)cc2)O[C@H]1c1ccccc1` (stereo not given in full), the z-score was -0.432 in assay [1]; -0.281 in assay [2]; -0.259 in assay [3]; -1.04 in assay [4]; -0.984 in assay [5]; -0.571 in assay [6]. Also, the z-score is -0.332 (inactive) in assay [7], -0.514 in assay [8], -0.283 in [9] and 0.381 (inactive) in [10].
Turning to `O=C1O[C@H](c2ccccc2)[C@H](c2ccccc2)N2[C@H]1[C@@H](C(=O)NC[C@H](O)c1ccccc1)[C@]1(C(=O)Nc3ccccc31)[C@H]2c1ccc(O)cc1`, the z-score in [1] is -0.184; in assay [2] it was 0.279; in assay [3], -0.454; in assay [4], -2.03; in assay [5], -3.84; in [6] it was -3.2. Besides, the z-score was -0.104 (inactive) in [7], -0.933 in assay [8], -1.03 in assay [9] and -0.377 (inactive) in assay [10].
Consider `O=C1O[C@@H](c2ccccc2)[C@@H](c2ccccc2)N2[C@@H](c3ccccc3OCCO)[C@]3(C(=O)Nc4ccccc43)[C@@H](C(=O)O)[C@H]12`, for which the z-score was -0.796 in assay [1]; 0.266 in assay [2]; 0.045 in [3]; -2.64 in [4]; 0.0803 in assay [5]; 0.249 in [6]. Further, the z-score in assay [7] is -0.742 (inactive); in assay [8], 0.649; in assay [9] it was 0.554; in assay [10] it was 0.362 (inactive).
Turning to `C=CCC(OC(C)=O)[C@@H]1[C@@H](N(Cc2ccc(-c3cccc(C(F)(F)F)c3)o2)C(=O)Cc2ccc(OC)cc2)c2cc(OCCCO)ccc2N1C(=O)c1ccc2ccccc2c1` (stereo not given in full), the z-score in assay [1] was -0.138; in assay [2] it was 1.13; in [3], -0.589; in [4], 0.269; in assay [5], -0.738; in assay [6], 2.15. Also, the z-score was -0.75 (inactive) in assay [7], -0.442 in assay [8], 0.675 in assay [9] and -0.186 (inactive) in [10].
Turning to `CC(C)[Si](C#C[Si](C(C)C)(C(C)C)C(C)C)(O[C@H](C)c1cn(Cc2ccccc2)nn1)C(C)C`, the z-score in [1] was 1.25; in [2], -0.425; in [3], 0.592; in [4], 0.636; in assay [5] it was -1.67; in assay [6], 1.92. Also, the z-score is -0.367 (inactive) in assay [7], 0.0518 in [8], -0.542 in [9] and 0.236 (inactive) in [10].
`CCOc1cc(C(O)C2C=CC3C(=O)N(c4ccccc4)C(=O)C3N2Nc2ccc(C(C)C)cc2)ccc1O` (stereo not given): the z-score was -0.65 in [1]; -0.538 in [2]; -0.159 in [3]; -2.67 in [4]; -1.16 in [5]; -1.66 in assay [6]. Also, the z-score in assay [7] is -0.457 (inactive); in [8] it was 0.41; in assay [9] it was -0.19; in assay [10] it was -0.866 (inactive).
Take `O=c1cccc(-c2ccccc2Cl)o1`: the z-score in assay [1] was 0.586; in assay [2] it was 0.528; in assay [3], 0.614; in [4] it was -1.04; in assay [5] it was 0.0055; in assay [6], -0.98. The z-score is -0.428 (inactive) in [7], -0.103 in [8], 0.304 in assay [9] and -0.0719 (inactive) in assay [10].
Turning to `C=C(CCCC)C(=O)CC[C@@H](OC(C)=O)c1ccc(CO)o1`, the z-score in assay [1] is -0.779; in [2], 0.37; in [3] it was -0.293; in assay [4], 0.0178; in assay [5], -0.878; in assay [6] it was -0.885. The z-score in [7] was 0.352 (inactive); in assay [8] it was 0.703; in [9], -0.179; in assay [10], -0.0655 (inactive).
As for `COC(=O)[C@]1(Cc2ccccc2)N=C(c2ccc(OCCCO)cc2)O[C@@H]1c1ccccc1N=[N+]=[N-]`, the z-score in [1] is -2.41; in assay [2], 0.574; in [3] it was -5.44; in assay [4] it was -3.61; in [5] it was -3.66; in assay [6], -2.75. The z-score was -0.223 (inactive) in [7], -1.13 in assay [8], -2.9 in assay [9] and -2.87 (inactive) in [10].
For the compound `O=C1OCC=C[C@H]2OC34C=CCN(CCN5CCOCC5)C(=O)[C@H]3N(CCO)C(=O)[C@@H]4[C@@H]12` (stereo not given in full), the z-score in assay [1] is -0.157; in assay [2] it was 0.196; in assay [3], 0.804; in [4], -0.635; in [5], -0.253; in assay [6] it was -0.464. The z-score is 0.00617 (inactive) in assay [7], -0.299 in assay [8], 0.292 in [9] and -0.124 (inactive) in assay [10].
Consider `O=C(CS)NCCCCCNC(=O)[C@@H]1C[C@@H]2C(=O)NCC(=O)N2[C@@H]1c1ccc(O)cc1`, for which the z-score was 0.347 in [1]; 0.136 in assay [2]; -1.19 in [3]; -0.403 in [4]; -0.727 in [5]; 1.14 in [6]. Moreover, the z-score was -0.00814 (inactive) in assay [7], 0.852 in assay [8], 0.158 in assay [9] and -1.31 (inactive) in [10].
